According to PubChem BioAssay (NCI):
About 79,000 compounds went through this panel and 15% of them were active in at least one assay; those are over-represented in the sample as a whole. Unmarked numbers belong to inactive results. Calls of active or inactive are those of the source. Cut-off read from the data, not from the text of the source: active = growth inhibition above about 70%; inactive = the rest.

Key:
[1] = NCI Yeast Anticancer Drug Screen. Data for the rad50 strain (AID 155);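 note: 0% = growth of vehicle-only cultures of the same strain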; conditions: S. cerevisiae rad50 strain growth inhibition, hits give high values
Summary of the method: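 Growth of the mutant yeast was measured after compound exposure and referenced to vehicle-treated cultures.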

[2] = NCI Yeast Anticancer Drug Screen. Data for the mec2-1 strain (AID 157); conditions: S. cerevisiae mec2-1 strain, hits give high values
Summary of the method: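 Each compound was tested on mec2-1 yeast, a strain altered in DNA damage repair or cell cycle control. Growth inhibition is reported relative to vehicle.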

[3] = NCI Yeast Anticancer Drug Screen. Data for the sgs1 mgt1 strain (AID 161);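 note: 0% = growth of cultures given vehicle only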; conditions: S. cerevisiae sgs1 mgt1 strain, hits give high values
Summary of the method: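 Test agents were incubated with a DNA-repair-mutant yeast strain. Growth was then read and compared against vehicle-treated controls.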

[4] = NCI Yeast Anticancer Drug Screen. Data for the cln2 rad14 strain (AID 165);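 note: 0% = growth equal to vehicle treated cultures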; conditions: S. cerevisiae cln2 rad14 strain, hits give high values
Summary of the method: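 Test compounds were added to cln2 rad14 yeast cultures; inhibition of growth was then determined by comparison with vehicle treatment.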

[5] = NCI Yeast Anticancer Drug Screen. Data for the bub3 strain (AID 167); conditions: S. cerevisiae bub3 mutant strain, hits give high values
Summary of the method: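 Whole-cell yeast assay. The mutant strain was incubated with compounds, and growth inhibition was determined by comparison with vehicle-treated cells.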

[6] = NCI Yeast Anticancer Drug Screen. Data for the mlh1 rad18 strain (AID 175); conditions: S. cerevisiae mlh1 rad18 strain growth inhibition, hits give high values
Summary of the method: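 Inhibition values reflect reduced growth of mutant yeast versus vehicle-treated controls following compound exposure; the mutations affect DNA damage repair.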

[7] = at 5.0 µM (retest, dose inferred, filed as 0.5)
[8] = at 50.0 µM (retest, dose inferred, filed as 5.0)

| SMILES | growth inhibition [1, 7] | growth inhibition [1, 8] | growth inhibition ([1]; at 50.0 µM) | growth inhibition [2, 7] | growth inhibition [2, 8] | growth inhibition ([2]; at 50.0 µM) | growth inhibition [3, 7] | growth inhibition [3, 8] | growth inhibition ([3]; at 50.0 µM) | growth inhibition [4, 7] | growth inhibition [4, 8] | growth inhibition ([4]; at 50.0 µM) | growth inhibition [5, 7] | growth inhibition [5, 8] | growth inhibition ([5]; at 50.0 µM) | growth inhibition [6, 7] | growth inhibition [6, 8] | growth inhibition ([6]; at 50.0 µM) |
| --- | --- | --- | --- | --- | --- | --- | --- | --- | --- | --- | --- | --- | --- | --- | --- | --- | --- | --- |
| Oc1c(I)cc(Cl)c2cccnc12 | 64% | 96% (active) | 97.2% (active) | 63% | 97% (active) | 98.3% (active) | 46% | 97% (active) | 97.8% (active) | 72% (active) | 98% (active) | 96.8% (active) | 39% | 96% (active) | 98.8% (active) | 74% (active) | 95% (active) | 98% (active) |
| CC(C)C(NC(=O)/C=C\c1ccccc1)C(=O)O (stereo not given) | -2% | 1% | 88.4% (active) | 1% | -6% | 94.2% (active) | -5% | -7% | 93.5% (active) | 7% | -6% | 95.3% (active) | -3% | -1% | 71.7% (active) | -2% | 4% | 95.2% (active) |
| O=C(O)/C(Cl)=C(\Cl)C(=O)Nc1cccc(C(F)(F)F)c1 | 65% | 99% (active) | 99.5% (active) | 56% | 100% (active) | 99.7% (active) | 68% | 100% (active) | 99.7% (active) | 43% | 99% (active) | 99.3% (active) | 88% (active) | 99% (active) | 99.6% (active) | 49% | 99% (active) | 99.5% (active) |
| COC(=O)c1[nH]c(=O)c(C#N)c(C(=O)OC)c1C(=O)c1ccc(Cl)c(Cl)c1 | -19% | 90% (active) | 97% (active) | -18% | 55% | 73% (active) | 23% | 72% (active) | 95.4% (active) | 3% | 61% | 46.1% | -22% | 90% (active) | 79.5% (active) | -12% | 90% (active) | 93.9% (active) |
| Nc1nc(N)c2c(ccc3c2ccn3Cc2cccc([N+](=O)[O-])c2)n1 | 39% | 60% | 19.9% | 70% (active) | 90% (active) | 0.75% | 56% | 67% | 54.4% | 38% | 53% | 57.5% | 43% | 51% | 83.5% (active) | 29% | 46% | 14.6% |
| CCOC(=O)C1SC(=Nc2ccc(Cl)cc2)N=C1C (stereo not given) | 14% | 56% | 88.8% (active) | 27% | 37% | 91.7% (active) | 26% | 71% (active) | 89.8% (active) | 11% | 66% | 90% (active) | 19% | 69% | 88.8% (active) | 34% | 66% | 89.6% (active) |
| [N-]=[N+]=Nc1ccc(SSCCC(=O)ON2C(=O)CCC2=O)cc1 | 24% | 97% (active) | 98.6% (active) | 20% | 98% (active) | 98.8% (active) | 40% | 98% (active) | 98.3% (active) | 4% | 97% (active) | 97.8% (active) | 2% | 97% (active) | 98.7% (active) | 38% | 98% (active) | 98.5% (active) |
| OC1C2COc3nc4ccccc4n3C(O2)C1O (stereo not given) | -153% | -165% | -7.3% | -54% | -57% | 5.4% | -58% | -70% | -10.4% | -60% | -56% | 33.6% | -69% | -84% | -14.9% | -117% | -118% | -7.05% |
| Nc1ccc(S(=O)(=O)O)c2cccc(S(=O)(=O)O)c12 | -2% | -2% | 3.45% | -2% | 0% | 7.4% | -2% | 0% | 31.5% | -1% | -7% | 71.9% (active) | 0% | 2% | 27.2% | -1% | -2% | -12.9% |
| COC(=O)c1nc(=S)[nH]c(C(=O)OC)c1C(=O)c1ccccn1 | 7% | 93% (active) | 82% (active) | -3% | 84% (active) | 75% (active) | 0% | 87% (active) | 84.5% (active) | 2% | 84% (active) | 70.5% (active) | 6% | 86% (active) | 82.8% (active) | -15% | 91% (active) | 89.1% (active) |
